Measured values: PubChem BioAssay
Activity calls are given as the source filed them. How the calls were made is not given here.

The compounds below were run against Pantothenate synthetase (Mycobacterium tuberculosis (strain ATCC 25618 / H37Rv)) (UniProt P9WIL5) (assay: Recombinant Mtb pantothenate synthetase (PanC) inhibitors, coupled enzyme, confirmatory (AID 375;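 further: 0% = full reaction with vehicle and 100% = no enzyme background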)). Details: coupled enzyme assay; at 10 µM, active compounds read high.
Pantothenate synthetase (Mycobacterium tuberculosis (strain ATCC 25618 / H37Rv)), sequence (P9WIL5 whole entry, looked up): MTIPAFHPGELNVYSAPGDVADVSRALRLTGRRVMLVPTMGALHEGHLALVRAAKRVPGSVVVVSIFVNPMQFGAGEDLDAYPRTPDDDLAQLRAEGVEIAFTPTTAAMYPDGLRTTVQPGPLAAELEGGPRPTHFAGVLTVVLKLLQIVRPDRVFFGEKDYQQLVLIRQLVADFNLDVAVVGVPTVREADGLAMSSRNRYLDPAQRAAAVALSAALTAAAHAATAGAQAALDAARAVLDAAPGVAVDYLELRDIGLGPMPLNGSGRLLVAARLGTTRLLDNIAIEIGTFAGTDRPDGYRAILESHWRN
In the case of `O=C(COC(=O)c1ccc(Br)o1)Nc1ccc(S(=O)(=O)N2CCCC2)cc1`, the inhibition is reported as 5% (inactive). `Cc1cc(=O)n2[nH]c(-c3ccc(Cl)cc3)cc2n1` was tested, and the inhibition was 0% (inactive). `CCOc1ccc(Cn2nnc(C(=O)Nc3cc(C)cc(C)c3)c2N)cc1` was tested, and the inhibition was 0% (inactive). `CCC(c1nnc(SCC(=O)Nc2ccc(C(=O)Nc3ccccc3OC)cc2)o1)N(C)C` (centres undefined) was tested, and the inhibition was 0% (inactive). With `CC1(C)CC(=O)C(C(=O)CCCCC(=O)C2C(=O)CC(C)(C)CC2=O)C(=O)C1` the inhibition was 0% (inactive). `CCc1nnc(NC(=O)CSc2nnc(-c3ccccc3OC)n2-c2ccccc2)s1` was tested, and the inhibition was 4% (inactive). In the case of `CCC(C)NC(=O)CSC1=Nc2ccccc2C2=NC(CC(=O)NCc3ccccc3)C(=O)N12` (centres undefined), the inhibition is reported as 0% (inactive). With `O=C(COC(=O)c1cncc(Br)c1)NCCC1=CCCCC1` the inhibition was 0% (inactive). With `CCCCCc1c(C)nc(SCC(=O)O)[nH]c1=O` the inhibition was 0% (inactive). With `COC(=O)Cn1cc(C(=O)c2cccs2)c2ccccc21` the inhibition was 0% (inactive). For `CCCn1c(=O)c(C(=O)NCc2ccccn2)c(O)c2ccccc21`, the inhibition was 0% (inactive). With `COc1cc(NC(=O)Cc2nn(C)c(=O)c3ccccc23)cc(OC)c1` the inhibition was 0% (inactive). For `COc1cccc(C(c2nnnn2Cc2ccccc2)N2CCN(C(=O)c3ccco3)CC2)c1OC` (centres undefined), the inhibition was 4% (inactive). For `COc1cccc(C(=O)OCn2nnc3ccccc3c2=O)c1OC`, the inhibition was 0% (inactive). With `Cn1c(=O)c2c(nc(SCC(=O)N3CCCc4ccccc43)n2C)n(C)c1=O` the inhibition was 1% (inactive). `FC(F)Sc1nnc(-c2cccs2)n1-c1ccccc1` was tested, and the inhibition was 0% (inactive). For `Cc1cc(N2C(=O)C(O)=C(C(=O)c3ccc(C)o3)C2c2cccs2)no1` (centres undefined), the inhibition was 0% (inactive). With `O=C(Cn1c(=O)[nH]c2ccsc2c1=O)NC1CCCCCC1` the inhibition was 7% (inactive). In the case of `CCCNc1nc(N2CCOCC2)nc(N2CCOCC2)n1`, the inhibition is reported as 0% (inactive). `CN(C)CCN1C(=O)C(O)=C(C(=O)c2cc3ccccc3o2)C1c1ccc(N(C)C)cc1` (centres undefined) was tested, and the inhibition was 0% (inactive). In the case of `c1csc(-c2nc3nc4ccccc4nc3n2Cc2ccc3c(c2)OCO3)c1`, the inhibition is reported as 0% (inactive). With `O=C1CCc2cc(OCCCCc3nnnn3C3CCCCC3)ccc2N1` the inhibition was 3% (inactive). `O=C(NCC(F)(F)F)Nc1cccnc1` was tested, and the inhibition was 7% (inactive). In the case of `COc1ccc(CCN2CCC(Nc3nc4ccccc4n3Cc3ccc(F)cc3)CC2)cc1`, the inhibition is reported as 2% (inactive). `O=C(CSc1nnnn1-c1ccccc1)c1cc2ccccc2oc1=O` was tested, and the inhibition was 0% (inactive). `Cc1ccc(C)c(S(=O)(=O)NCc2ccc(C(=O)N3CCN(C)CC3)cc2)c1` was tested, and the inhibition was 0% (inactive). For `N#Cc1c(NC(=O)c2ccc(Br)o2)n(-c2ccccc2)c2nc3ccccc3nc12`, the inhibition was 2% (inactive). In the case of `Fc1ccc(Cn2nnc(-c3ccc(CN4CCOCC4)cc3)n2)cc1`, the inhibition is reported as 0% (inactive). For `CCN(CC)S(=O)(=O)c1ccc(NC2CCCc3ccccc32)nc1` (centres undefined), the inhibition was 0% (inactive). With `Cc1ccc(Cn2nnc3c(=O)[nH]c(C4CCN(S(=O)(=O)c5ccc(F)cc5)CC4)nc32)cc1` the inhibition was 3% (inactive). For `C/C(=C\C(=O)c1ccc(F)cc1)Nc1ccc(N2CCOCC2)cc1`, the inhibition was 0% (inactive). For `CC1(c2ccncc2)Nc2ccccc2-c2nc3ccccc3n21` (centres undefined), the inhibition was 0% (inactive). For `Cc1cc2c(cc(C(=O)NCc3cccnc3)n2Cc2ccc(Cl)cc2)o1`, the inhibition was 4% (inactive). For `NC(N)=Nc1nc(CSCC/C(N)=N/S(N)(=O)=O)cs1`, the inhibition was 0% (inactive). In the case of `O=C(NCc1ccc2c(c1)OCO2)C1CCC(CNS(=O)(=O)c2ccccc2)CC1` (centres undefined), the inhibition is reported as 0% (inactive). In the case of `Cc1cc(Cl)c(S(=O)(=O)N2CCN(c3ccc(F)cc3)CC2)cc1OCC(N)=O`, the inhibition is reported as 0% (inactive). In the case of `CC(C)C[C@H]1C(=O)N2CCC[C@H]2[C@]2(O)O[C@](NC(=O)[C@@H]3C=C4c5cccc6[nH]c(Br)c(c56)CC4N(C)C3)(C(C)C)C(=O)N12` (some centres undefined), the inhibition is reported as 4% (inactive). For `CCN(CC)S(=O)(=O)c1ccc(F)cc1`, the inhibition was 0% (inactive). `COc1ccccc1NC(=O)c1ccc(NC(=O)CSc2nnnn2C)cc1` was tested, and the inhibition was 1% (inactive).
